# According to PubChem BioAssay (NCATS):
# Inconclusive results are not listed. Where a call stands in place of a potency, no number is given. Activity calls are given as the source filed them. Calls come from the whole dose curve; as a rule, active = well fitted cell-killing curve with a large enough effect; inconclusive = small, poorly fitted or top-dose-only effect, or effect the other way; inactive = flat fitted curve, though single readings scatter.
# System: PA-1
# Test: Primary qHTS to identify gynecologic anti-cancer compounds using libraries of approved drugs and bioactive compounds (AID 1345084); note: nearly all actives have a fitted effect of over 55% in size
# Conditions: Gynecologic cancer cell panel viability, ATPlite luminescence, 48 h; series mostly up to 57.5 µM
# Summary of the method: (§1)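 In this quantitative HTS, cell killing is estimated from loss of ATP-dependent luciferase light. Cells see five compound concentrations over a 48 h exposure.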
# Potency is the fitted concentration of half-maximal effect.
row,Compound,Potency
1,CC(C)(C)c1ccc(CN2CCN(C(c3ccccc3)c3ccc(Cl)cc3)CC2)cc1 (stereo not drawn),inactive
2,COc1ccc(C[C@H](C)NC[C@@H](O)c2ccc(O)c(NC=O)c2)cc1,inactive
3,O=C(OCc1ccccc1)c1ccc(O)cc1,inactive
4,COc1ccc2nc(NC(=O)Nc3ccccc3)sc2c1,25.1 µM (active)
5,O=C(O)Cc1cc(I)c(Oc2ccc(O)c(I)c2)c(I)c1,inactive
6,C=C1[C@H](CO)[C@@H](O)C[C@@H]1n1cnc2c(=O)[nH]c(N)nc21,inactive
7,N[C@@H](Cc1cc(I)c(Oc2ccc(O)c(I)c2)c(I)c1)C(=O)O,inactive
8,CCN(CC)CCOCCOC(=O)C(CC)(CC)c1ccccc1,inactive
9,CO[C@H]1C[C@@H]2CC[C@@H](C)[C@@](O)(O2)C(=O)C(=O)N2CCCC[C@H]2C(=O)O[C@H]([C@H](C)C[C@@H]2CC[C@@H](OC(=O)C(C)(CO)CO)[C@H](OC)C2)CC(=O)[C@H](C)/C=C(\C)[C@@H](O)[C@@H](OC)C(=O)[C@H](C)C[C@H](C)/C=C/C=C/C=C/1C,inactive
10,C/C(=C\C(=O)OCCCCCCCCC(=O)O)C[C@@H]1OC[C@H](C[C@@H]2O[C@H]2[C@@H](C)[C@H](C)O)[C@@H](O)[C@H]1O,inactive
11,C[C@H]1O[C@@H](O[C@H]2[C@@H](O)C[C@H](O[C@H]3[C@@H](O)C[C@H](O[C@H]4CC[C@@]5(C)[C@H](CC[C@@H]6[C@@H]5C[C@@H](O)[C@]5(C)[C@@H](C7=CC(=O)OC7)CC[C@]65O)C4)O[C@@H]3C)O[C@@H]2C)C[C@H](O)[C@@H]1O,0.282 µM (active)
12,CC(=O)Nc1ccc(NC(=S)NC(=O)c2ccc(C(C)(C)C)cc2)cc1,10 µM (active)
13,C=C1CC[C@H](O)CC1=C/C=C1\CCC[C@]2(C)[C@@H]([C@H](C)/C=C/[C@H](C)C(C)C)CC[C@@H]12,inactive
14,CN(C)CCCSc1ccccc1NC(=O)/C=C/c1ccccc1,inactive
15,O=C1c2ccccc2C(=O)c2c1ccc(O)c2O,inactive
16,C[C@]12CC[C@@H]3c4ccc(OC(=O)c5ccccc5)cc4CC[C@H]3[C@@H]1CC[C@@H]2O,inactive
17,CC1CC(OC(=O)C(O)c2ccccc2)CC(C)(C)C1 (stereo not drawn),inactive
18,O=C(O)CCC(=O)c1ccc(-c2ccccc2)cc1,inactive

# System: SKOV3
# Test: as above
# Conditions: Gynecologic cancer cell panel viability, ATPlite luminescence, 48 h; series mostly up to 57.5 µM
# Summary of the method: as §1
row,Compound,outcome
1,Nc1ccc(N=Nc2ccccc2)c(N)n1,inactive
2,CC(C)(C)c1ccc(CN2CCN(C(c3ccccc3)c3ccc(Cl)cc3)CC2)cc1 (stereo not drawn),inactive
3,O=C(OCc1ccccc1)c1ccc(O)cc1,inactive
4,O=C(O)Cc1cc(I)c(Oc2ccc(O)c(I)c2)c(I)c1,inactive
5,C=C1[C@H](CO)[C@@H](O)C[C@@H]1n1cnc2c(=O)[nH]c(N)nc21,inactive
6,N[C@@H](Cc1cc(I)c(Oc2ccc(O)c(I)c2)c(I)c1)C(=O)O,inactive
7,CCN(CC)CCOCCOC(=O)C(CC)(CC)c1ccccc1,inactive
8,C=C1CC[C@H](O)CC1=C/C=C1\CCC[C@]2(C)[C@@H]([C@H](C)/C=C/[C@H](C)C(C)C)CC[C@@H]12,inactive
9,CN(C)CCCSc1ccccc1NC(=O)/C=C/c1ccccc1,inactive
10,C[C@]12CC[C@@H]3c4ccc(OC(=O)c5ccccc5)cc4CC[C@H]3[C@@H]1CC[C@@H]2O,inactive
11,CC1CC(OC(=O)C(O)c2ccccc2)CC(C)(C)C1 (stereo not drawn),inactive
12,O=C(O)CCC(=O)c1ccc(-c2ccccc2)cc1,inactive

# System: Tov-21-G
# Test: as above
# Conditions: Gynecologic cancer cell panel viability, ATPlite luminescence, 48 h; series mostly up to 57.5 µM
# Summary of the method: as §1
row,Compound,Potency
1,Nc1ccc(N=Nc2ccccc2)c(N)n1,inactive
2,CC(C)(C)c1ccc(CN2CCN(C(c3ccccc3)c3ccc(Cl)cc3)CC2)cc1 (stereo not drawn),inactive
3,COc1ccc(C[C@H](C)NC[C@@H](O)c2ccc(O)c(NC=O)c2)cc1,inactive
4,O=C(OCc1ccccc1)c1ccc(O)cc1,inactive
5,O=C(O)Cc1cc(I)c(Oc2ccc(O)c(I)c2)c(I)c1,inactive
6,C=C1[C@H](CO)[C@@H](O)C[C@@H]1n1cnc2c(=O)[nH]c(N)nc21,inactive
7,N[C@@H](Cc1cc(I)c(Oc2ccc(O)c(I)c2)c(I)c1)C(=O)O,inactive
8,CCN(CC)CCOCCOC(=O)C(CC)(CC)c1ccccc1,inactive
9,CO[C@H]1C[C@@H]2CC[C@@H](C)[C@@](O)(O2)C(=O)C(=O)N2CCCC[C@H]2C(=O)O[C@H]([C@H](C)C[C@@H]2CC[C@@H](OC(=O)C(C)(CO)CO)[C@H](OC)C2)CC(=O)[C@H](C)/C=C(\C)[C@@H](O)[C@@H](OC)C(=O)[C@H](C)C[C@H](C)/C=C/C=C/C=C/1C,inactive
10,C/C(=C\C(=O)OCCCCCCCCC(=O)O)C[C@@H]1OC[C@H](C[C@@H]2O[C@H]2[C@@H](C)[C@H](C)O)[C@@H](O)[C@H]1O,inactive
11,C[C@H]1O[C@@H](O[C@H]2[C@@H](O)C[C@H](O[C@H]3[C@@H](O)C[C@H](O[C@H]4CC[C@@]5(C)[C@H](CC[C@@H]6[C@@H]5C[C@@H](O)[C@]5(C)[C@@H](C7=CC(=O)OC7)CC[C@]65O)C4)O[C@@H]3C)O[C@@H]2C)C[C@H](O)[C@@H]1O,0.1 µM (active)
12,Oc1ccc(/C=C/c2cc(O)cc(O)c2)cc1,22.4 µM (active)
13,C=C1CC[C@H](O)CC1=C/C=C1\CCC[C@]2(C)[C@@H]([C@H](C)/C=C/[C@H](C)C(C)C)CC[C@@H]12,inactive
14,CN(C)CCCSc1ccccc1NC(=O)/C=C/c1ccccc1,inactive
15,O=C1c2ccccc2C(=O)c2c1ccc(O)c2O,inactive
16,C[C@]12CC[C@@H]3c4ccc(OC(=O)c5ccccc5)cc4CC[C@H]3[C@@H]1CC[C@@H]2O,inactive
17,CC1CC(OC(=O)C(O)c2ccccc2)CC(C)(C)C1 (stereo not drawn),inactive
18,O=C(O)CCC(=O)c1ccc(-c2ccccc2)cc1,inactive
